# Results: article PMC5540273 (PLoS ONE, 2017)
# Values joined by “and” are separate entries in the source; they are usually repeats but may differ in a detail not shown here. Equal entries are not always repeated. Where two headings read alike, the source gives them in different places.
# Tests used:
# SgK110 = settings: concentration: 1 μM, replicates: in singlicate; n = 1
# TAK1 = system: T1, TAK1; settings: concentration: 1 μM, replicates: in singlicate, n = 1
# T1 construct: gene MAP3K7
# TAOK1 = settings: concentration: 1 μM, replicates: in singlicate; n = 1
# TAOK2 = settings: concentration: 1 μM, replicates: in singlicate, n = 1
# TAOK3 = settings: concentration: 1 μM, replicates: in singlicate, n = 1
# TBK1 = settings: concentration: 1 μM, replicates: in singlicate, n = 1
# TEC = settings: concentration: 1 μM, replicates: in singlicate; n = 1
# TESK1 = settings: concentration: 1 μM, replicates: in singlicate, n = 1
# TGFBR1 = settings: concentration: 1 μM, replicates: in singlicate, n = 1
# TGFBR2 = settings: concentration: 1 μM, replicates: in singlicate; n = 1
# TIE1 = settings: concentration: 1 μM, replicates: in singlicate; n = 1
# TIE2 = system: T2, TIE2; settings: concentration: 1 μM, replicates: in singlicate, n = 1
# T2 construct: gene TEK
# TLK1 = settings: concentration: 1 μM, replicates: in singlicate, n = 1
# TLK2 = settings: concentration: 1 μM, replicates: in singlicate, n = 1
# TNIK = settings: concentration: 1 μM, replicates: in singlicate, n = 1
# TNK1 = settings: concentration: 1 μM, replicates: in singlicate, n = 1
# TNK2 = settings: concentration: 1 μM, replicates: in singlicate; n = 1
# TNNI3K = settings: concentration: 1 μM, replicates: in singlicate, n = 1
# TRKA = system: T3, TRKA; settings: concentration: 1 μM, replicates: in singlicate, n = 1
# T3 construct: gene NTRK1
# TRKB = settings: concentration: 1 μM, replicates: in singlicate, n = 1
# 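Also: KINOMEscan kinase panel screen.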
compound,measurement,setting,value
COc1ccc(-c2nc3n(c2-c2ccncc2)CCC3)cc1 [SKF-104493],%Inh,SgK110,0%
same,%Inh,TAK1; 1 µM,0% and 31%
same,%Inh,TAOK1,0%
same,%Inh,TAOK2; 1 µM,26% and 10%
same,%Inh,TAOK3; 1 µM,5% and 0%
same,%Inh,TBK1; 1 µM,13% and 17%
same,%Inh,TEC,0%
same,%Inh,TESK1; 1 µM,1% and 24%
same,%Inh,TGFBR1; 1 µM,37% and 31%
same,%Inh,TGFBR2,0%
same,%Inh,TIE1,0%
same,%Inh,TIE2; 1 µM,0% and 2%
same,%Inh,TLK1; 1 µM,7% and 0%
same,%Inh,TLK2; 1 µM,0% and 24%
same,%Inh,TNIK; 1 µM,0% and 11%
same,%Inh,TNK1; 1 µM,6% and 0%
same,%Inh,TNK2,0%
same,%Inh,TNNI3K; 1 µM,25% and 6%
same,%Inh,TRKA; 1 µM,0% and 32%
same,%Inh,TRKB; 1 µM,13% and 0%
c1ccc(-c2ccc3c(-c4ccnc(Nc5ccc6c(c5)OCCO6)n4)cnn3n2)cc1 [GW818941],%Inh,SgK110,0%
same,%Inh,TAK1,0%
same,%Inh,TAOK1,0%
same,%Inh,TAOK2,0%
same,%Inh,TAOK3,5%
same,%Inh,TBK1,22%
same,%Inh,TEC,0%
same,%Inh,TESK1,12%
same,%Inh,TGFBR1,11%
same,%Inh,TGFBR2,22%
same,%Inh,TIE1,22%
same,%Inh,TIE2,8%
same,%Inh,TLK1,0%
same,%Inh,TLK2,0%
same,%Inh,TNIK,1%
same,%Inh,TNK1,0%
same,%Inh,TNK2,12%
same,%Inh,TNNI3K,17%
same,%Inh,TRKA,34%
same,%Inh,TRKB,0%
Fc1cccc(COc2ccc(Nc3ncnc4nn5ccccc5c34)cc2Cl)c1 [GW689066],%Inh,SgK110,0%
same,%Inh,TAK1,0%
same,%Inh,TAOK1,0%
same,%Inh,TAOK2,0%
same,%Inh,TAOK3,0%
same,%Inh,TBK1,0%
same,%Inh,TEC,0%
same,%Inh,TESK1,14%
same,%Inh,TGFBR1,0%
same,%Inh,TGFBR2,0%
same,%Inh,TIE1,0%
same,%Inh,TIE2,0%
same,%Inh,TLK1,0%
same,%Inh,TLK2,0%
same,%Inh,TNIK,0%
same,%Inh,TNK1,0%
same,%Inh,TNK2,10%
same,%Inh,TNNI3K,0%
same,%Inh,TRKA,0%
same,%Inh,TRKB,22%
Cc1cccc(-c2nc(Nc3ccc4[nH]nnc4c3)c3ccccc3n2)n1 [GW867587],%Inh,SgK110,19%
same,%Inh,TAK1,0%
same,%Inh,TAOK1,0%
same,%Inh,TAOK2,0%
same,%Inh,TAOK3,0%
same,%Inh,TBK1,14%
same,%Inh,TEC,0%
same,%Inh,TESK1,0%
same,%Inh,TGFBR1,32%
same,%Inh,TGFBR2,0%
same,%Inh,TIE1,0%
same,%Inh,TIE2,0%
same,%Inh,TLK1,0%
same,%Inh,TLK2,0%
same,%Inh,TNIK,0%
same,%Inh,TNK1,24%
same,%Inh,TNK2,0%
same,%Inh,TNNI3K,0%
same,%Inh,TRKA,0%
same,%Inh,TRKB,0%
Cl.c1ccc(Cn2ccc3cc(Nc4ncnc5ccccc45)ccc32)cc1 [GW275568],%Inh,SgK110,0%
same,%Inh,TAK1,6%
same,%Inh,TAOK1,0%
same,%Inh,TAOK2,23%
same,%Inh,TAOK3,0%
same,%Inh,TBK1,39%
same,%Inh,TEC,4%
same,%Inh,TESK1,9%
same,%Inh,TGFBR1,29%
same,%Inh,TGFBR2,0%
same,%Inh,TIE1,0%
same,%Inh,TIE2,0%
same,%Inh,TLK1,19%
same,%Inh,TLK2,0%
same,%Inh,TNIK,0%
same,%Inh,TNK1,0%
same,%Inh,TNK2,12%
same,%Inh,TNNI3K,18%
same,%Inh,TRKA,5%
same,%Inh,TRKB,0%
Fc1cccc(COc2ccc(Nc3ncnc4sc(-c5ccc[nH]5)cc34)cc2Cl)c1 [GW707818],%Inh,SgK110,0%
same,%Inh,TAK1,0%
same,%Inh,TAOK1,10%
same,%Inh,TAOK2,8%
same,%Inh,TAOK3,14%
same,%Inh,TBK1,2%
same,%Inh,TEC,0%
same,%Inh,TESK1,5%
same,%Inh,TGFBR1,37%
same,%Inh,TGFBR2,3%
same,%Inh,TIE1,0%
same,%Inh,TIE2,16%
same,%Inh,TLK1,25%
same,%Inh,TLK2,11%
same,%Inh,TNIK,0%
same,%Inh,TNK1,0%
same,%Inh,TNK2,13%
same,%Inh,TNNI3K,13%
same,%Inh,TRKA,22%
same,%Inh,TRKB,0%
CC(C)(C)c1ccc(-n2cnc3c(N)ncnc32)cc1 [SKF-97263],%Inh,SgK110,0%
same,%Inh,TAK1,10%
same,%Inh,TAOK1,6%
same,%Inh,TAOK2,0%
same,%Inh,TAOK3,8%
same,%Inh,TBK1,15%
same,%Inh,TEC,12%
same,%Inh,TESK1,0%
same,%Inh,TGFBR1,0%
same,%Inh,TGFBR2,6%
same,%Inh,TIE1,14%
same,%Inh,TIE2,0%
same,%Inh,TLK1,0%
same,%Inh,TLK2,0%
same,%Inh,TNIK,0%
same,%Inh,TNK1,5%
same,%Inh,TNK2,10%
same,%Inh,TNNI3K,12%
same,%Inh,TRKA,18%
same,%Inh,TRKB,0%
CS(=O)(=O)CCNCc1ccc(-c2ccc3ncnc(Nc4ccc(OCc5ccccc5)c(Cl)c4)c3c2)o1.Cl [GW574783],%Inh,SgK110,0%
same,%Inh,TAK1,0%
same,%Inh,TAOK1,0%
same,%Inh,TAOK2,0%
same,%Inh,TAOK3,0%
same,%Inh,TBK1,2%
same,%Inh,TEC,7%
same,%Inh,TESK1,4%
same,%Inh,TGFBR1,11%
same,%Inh,TGFBR2,9%
same,%Inh,TIE1,34%
same,%Inh,TIE2,2%
same,%Inh,TLK1,0%
same,%Inh,TLK2,0%
same,%Inh,TNIK,0%
same,%Inh,TNK1,0%
same,%Inh,TNK2,9%
same,%Inh,TNNI3K,0%
same,%Inh,TRKA,17%
same,%Inh,TRKB,0%
C[C@H]1CC[C@@H](C(=O)Nc2ccccc2)CN1c1cc(-c2ccc3c(N)n[nH]c3c2)nc(N)n1 [GSK2283293],%Inh,SgK110,0%
same,%Inh,TAK1,0%
same,%Inh,TAOK1,0%
same,%Inh,TAOK2,0%
same,%Inh,TAOK3,0%
same,%Inh,TBK1,7%
same,%Inh,TEC,11%
same,%Inh,TESK1,26%
same,%Inh,TGFBR1,14%
same,%Inh,TGFBR2,0%
same,%Inh,TIE1,26%
same,%Inh,TIE2,0%
same,%Inh,TLK1,4%
same,%Inh,TLK2,0%
same,%Inh,TNIK,0%
same,%Inh,TNK1,0%
same,%Inh,TNK2,17%
same,%Inh,TNNI3K,0%
same,%Inh,TRKA,0%
same,%Inh,TRKB,0%
FC(F)(F)c1ccc(-c2nn3ncccc3c2-c2ccnc(Nc3cccc(C(F)(F)F)c3)n2)cc1 [GW828205],%Inh,SgK110,23%
same,%Inh,TAK1,0%
same,%Inh,TAOK1,0%
same,%Inh,TAOK2,32%
same,%Inh,TAOK3,0%
same,%Inh,TBK1,51%
same,%Inh,TEC,7%
same,%Inh,TESK1,3%
same,%Inh,TGFBR1,0%
same,%Inh,TGFBR2,0%
same,%Inh,TIE1,0%
same,%Inh,TIE2,52%
same,%Inh,TLK1,0%
same,%Inh,TLK2,8%
same,%Inh,TNIK,0%
same,%Inh,TNK1,0%
same,%Inh,TNK2,0%
same,%Inh,TNNI3K,0%
same,%Inh,TRKA,0%
same,%Inh,TRKB,0%
Cl.Fc1ccccc1COc1ccc(Nc2ncnc3ccc(-c4nnc(C(F)(F)F)o4)cc23)cc1Cl [GW424170],%Inh,SgK110,0%
same,%Inh,TAK1,0%
same,%Inh,TAOK1,0%
same,%Inh,TAOK2,0%
same,%Inh,TAOK3,0%
same,%Inh,TBK1,7%
same,%Inh,TEC,5%
same,%Inh,TESK1,29%
same,%Inh,TGFBR1,0%
same,%Inh,TGFBR2,0%
same,%Inh,TIE1,0%
same,%Inh,TIE2,0%
same,%Inh,TLK1,4%
same,%Inh,TLK2,0%
same,%Inh,TNIK,0%
same,%Inh,TNK1,0%
same,%Inh,TNK2,0%
same,%Inh,TNNI3K,0%
same,%Inh,TRKA,3%
same,%Inh,TRKB,6%
